Data reported in PubChem BioAssay (NCI).
The panel holds about 83,000 compounds, 20% with a hit somewhere; the sample as a whole holds those more often.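 Method: cells in 96-well plates; compound added at one concentration; 48 h incubation; percent growth measured; values under 10 scored active.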 Activity calls are given as the source filed them.

Legend:
Experiment in all cases: NCI-60 one-dose screen, 48 h (100 = growth as untreated, 0 = no growth, -100 = all killed)
Details in all cases: 10 µM unless noted
T-47D breast = tested on: T-47D breast
BT-549 breast = tested on: BT-549 breast
SW-620 colon = tested on: SW-620 colon
MCF7 breast = tested on: MCF7 breast
HCT-116 colon = tested on: HCT-116 colon
HCC-2998 colon = tested on: HCC-2998 colon
KM12 colon = tested on: KM12 colon

Measured: growth

C=CCCCCOc1ccccc1-c1cnc(OCCCCC=C)n1C
inactive: T-47D breast 61.9% | BT-549 breast 96.8% | SW-620 colon 30.8% | MCF7 breast 42.2% | HCT-116 colon 61% | HCC-2998 colon 61.1% | KM12 colon 38.4%

Cc1cccc(C[C@H](NC(=O)Nc2ccc(C)cc2F)C(=O)N[C@@H]2C(=O)N3C[C@H](O)C[C@H]3C(=O)N3CCN(C)C[C@H]3C(=O)N[C@@H](C)C(=O)N3C[C@H](C)C[C@H]3C(=O)O[C@H]2C)c1
inactive: T-47D breast 25.9% | BT-549 breast 22.1% | SW-620 colon 47.6% | MCF7 breast 26.7% | HCT-116 colon 14.8% | HCC-2998 colon 35.7% | KM12 colon 43.7%

COc1ccc(/C=C(/C(=O)c2ccc(Cl)cc2)C(=O)C(F)(F)F)cc1
inactive: T-47D breast 90.3% | BT-549 breast 111% | SW-620 colon 101% | MCF7 breast 77.2% | HCT-116 colon 101% | HCC-2998 colon 93.4% | KM12 colon 91.6%
